Laboratory results as given in PubChem BioAssay AID686979 (National Center for Advancing Translational Sciences (NCATS), 2013).
Out of some 420,000 compounds screened, about 50,000 (12%) were called active. Another 26% or so got no clear call; they are omitted. The call rests on the fitted dose curve; in most records, active means well fitted inhibition curve with a large enough effect; inconclusive means small, poorly fitted or top-dose-only effect; inactive means flat fitted curve, though single readings scatter. The entries come from a sample that favours actives as a whole. Entries that show only a call come without a potency.

Experiment: qHTS for Inhibitors of human tyrosyl-DNA phosphodiesterase 1 (TDP1): qHTS in cells in presence of CPT; further: nearly all actives have a fitted effect of over 55% in size
Settings: chicken DT40 Tdp1-/-;hTDP1 cells + 20 nM CPT, ATP luminescence, 48 h; series mostly up to 46.2 µM
How it was run: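 Cell growth measured by CellTiter-Glo luminescence after a minimum 48 h, 37 C compound exposure with 20 nM CPT in Tdp1-knockout DT40 cells stably expressing hTDP1, seeded 400/well; qHTS titration format.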
Potency means the concentration at half of the fitted maximal effect.

| Compound | Potency |
| --- | --- |
| O=C(COc1cccc2c1CCNC2=O)NC1CCCCC1 | inactive |
| CC1(C)CN(Cc2cccnc2)C(=O)[C@H]1CC(=O)Nc1ccc(Br)cc1 | inactive |
| O=C(O)CCCCOn1ccnc1 | inactive |
| CN(C(=O)CSc1nnc(C2CC2)n1C)C1CCCc2ccccc21 (configuration not stated) | inactive |
| O=S(=O)(NCCc1csc(-c2ccccc2)n1)c1cccnc1 | inactive |
| Cc1sc2nc(CSCC(=O)Nc3c(Cl)cccc3Cl)[nH]c(=O)c2c1C | 7.31 µM (active) |
| O=C1CCC/C=C\C[C@@H](CC(=O)N(CCO)Cc2ccccc2)C(=O)NCCO1 | inactive |
| N#CC1(NC(=O)COC(=O)Cc2n[nH]c(=O)c3ccccc23)CCCCC1 | inactive |
| COc1ccc(NC(=O)CNC(=O)Cn2ccc3ccccc3c2=O)c(OC)c1 | inactive |
| COc1cccc(CNC(=O)CCC2CCCN(C(=O)c3cc(C)[nH]n3)C2)c1 (configuration not stated) | inactive |
| CCC(C)c1ccc(NC(=S)N2CCCC2)cc1 (configuration not stated) | 13 µM (active) |
| COc1cc([N+](=O)[O-])ccc1NC(=O)CN1CCCC1 | inactive |
| Cc1ccc(N/C=C/C(=O)c2ccccc2)cc1C | inactive |
| COc1ccccc1CNC(=O)C1CCN(S(=O)(=O)c2ccc3c(c2)OCCO3)CC1 | inactive |
| CCOC(=O)c1cccc(NC(=O)CCn2nnc3ccccc32)c1 | inactive |
| COc1ccccc1CNC(=O)CS(=O)(=O)c1cccc2nsnc12 | inactive |
| COc1ccc(-c2nnc(SC(C)C(=O)NC3CC3)o2)cc1 (configuration not stated) | inactive |
| Cc1ccc(C(=O)NNC(=O)C(C)Oc2ccc3ccccc3c2)o1 (configuration not stated) | inactive |
| CCCC1CCC(=NNC(=S)NCCc2ccccc2)CC1 (configuration not stated) | 16.4 µM (active) |
| Cc1cccc(NC(=O)c2nnn(-c3cccc(C(F)(F)F)c3)c2N)c1 | inactive |
| O=C(CSCc1ccccc1)N1CCc2ccccc21 | inactive |
| Cc1ccc(-c2csc(N3CCN(c4cc5c(cc4Cl)nc(-c4ccncc4)n5CCOCCO)CC3)n2)cc1 | 16.4 µM (active) |
| CC(=O)c1sc(N)nc1C | inactive |
| Cc1cccc(Cn2c(SCCO)nc3c2c(=O)n(C)c(=O)n3C)c1 | 25.9 µM (active) |
| O=c1[nH]c(CN2CCOCC2)nc2cc(Cl)ccc12 | inactive |
| CC(C)CCN(C(=O)c1csnn1)C(C(=O)NC1CCCC1)c1ccccc1 (configuration not stated) | inactive |

| Compound | Potency |
| --- | --- |
| O=C(O)CCn1c(Cc2ccccc2)nc2ccccc21 | inactive |
| C[C@]12CC[C@H](O)CC1=CCC1C2CC[C@@]2(C)C1CC[C@@H]2NC(=O)CCC(=O)O (some centres not stated) | inactive |
| COc1cc2ccccc2cc1C(=O)N1CCOCC1 | inactive |
| CCCCN(C(=O)c1cccc(N2C(=O)c3ccccc3C2=O)c1)c1c(N)n(CCCC)c(=O)[nH]c1=O | inactive |
| CC(NC(=S)Nc1ccc(OC(F)F)cc1)c1ccc(F)cc1 (configuration not stated) | 14.6 µM (active) |
| Cc1cccc(N2CCN(c3ccc(C(=O)O)cc3NC(=O)c3ccccc3F)CC2C)c1 (configuration not stated) | 23.1 µM (active) |
| COc1ccc(CN2CCCC(CNC(=O)c3ccc(F)cc3)C2)cc1OC (configuration not stated) | inactive |
| O=C(Nc1cccc(Cl)c1)c1cncn1-c1ccc(F)cc1 | inactive |
| Cc1cc(CNC(=O)c2cccc([N+](=O)[O-])c2)c2ccccc2n1 | inactive |
| CN(c1ccc(OCC(=O)O)cc1)S(=O)(=O)c1ccc2ccccc2c1 | inactive |
| CCOC(=O)c1[nH]ncc1CN1CCCC(C(=O)c2ccc(OC)cc2C)C1 (configuration not stated) | inactive |
| CCCC(C(=O)n1nc(C)cc1C)C(NS(=O)(=O)c1ccc(C)cc1)c1ccccc1 (configuration not stated) | 16.4 µM (active) |
| Cc1ccc(S(=O)(=O)N2CCCC2C(=O)OCc2nc3sc(C)c(C)c3c(=O)[nH]2)cc1 (configuration not stated) | inactive |
| CCCn1c(C)cc(-c2csc(NC(=O)CCc3nc4ccccc4c(=O)[nH]3)n2)c1C | 23.1 µM (active) |
| Clc1cc(NC2CCCCC2)ncn1 | inactive |
| CCOc1ccc(CN2CCN(Cc3ccc(C)o3)CC2CCO)cc1 (configuration not stated) | inactive |
| COCCN1C(=O)c2oc3c(C)cc(C)cc3c(=O)c2C1c1cccc(O)c1 (configuration not stated) | inactive |
| O=C(Nc1ncc2c(n1)-c1ccccc1OC2)c1ccc(Cl)cc1 | inactive |
| CN1CCC(N(C)C(=O)c2ccc(Cl)c(S(=O)(=O)Nc3ccc(Cl)cc3)c2)CC1 | inactive |
| Cc1cccc(C)c1NC(=O)CN1CCN(c2ccc(F)cc2)CC1 | 14.6 µM (active) |
| O=C(C1CCC1)N1CCN(c2ccccc2)CC1 | inactive |
| O=C(Nc1cccc2c1CCCC2)c1ccc(F)cc1 | inactive |
| CCCOc1ccc(C(=O)Nc2ccc3oc(-c4cccc(Cl)c4Cl)nc3c2)cc1 | 8.2 µM (active) |
| Cc1cc(NC(C)C)n2c(nc3ccccc32)c1C#N | inactive |
| CC(C)c1ccc(OCC(O)CN2CCN(c3ccccn3)CC2)cc1 (configuration not stated) | 25.9 µM (active) |
| CC(=O)Nc1cccc(Nc2ccc(C#N)cc2)c1 | inactive |

| Compound | Potency |
| --- | --- |
| Cn1nccc1C(=O)NC1CCCc2c1cnn2-c1ccc(F)cc1F (configuration not stated) | 1.46 µM (active) |
| Nc1ncnc2c1ncn2[C@@H]1O[C@H](C(=O)N2CCSC2)[C@@H](O)[C@H]1O | inactive |
| CCn1ccnc1CN(C)C(=O)c1cc(COc2ccc(Cl)cc2OC)on1 | inactive |
| CC1(C(=O)Nc2ccc3c(c2)OCCO3)CSCC(=O)N1CCOc1ccccc1 (configuration not stated) | inactive |
| COc1ccc(CNC(=O)c2cc3c(=O)[nH]c4ccccc4c3s2)cc1 | inactive |
| C#CCOCCOCCOCCNc1nc(N2CCN(C(=O)Cn3cc(CCO)nn3)CC2)nc(N2CCN(C(=O)Cn3cc(CCCN=C(N)N)nn3)CC2)n1 | inactive |
| O=C(OCC(=O)c1cccs1)c1ccc([N+](=O)[O-])o1 | inactive |
| CCOc1cc(-c2cc(-c3ccc(NC(C)=O)cc3)nc(N)c2C#N)ccc1O | 18.4 µM (active) |
| CC(=O)N1CCN(C(=O)Nc2cccc(C(F)(F)F)c2)CC1 | inactive |
| COc1cc(/C=N/NC(=O)Cc2ccccc2)cc(OC)c1OC | inactive |
| Cc1ccc(Nc2c3c(nc4ccccc24)CCC3)cc1 | 11.6 µM (active) |
| Cn1ncc2c(N3CCCCC3)nc(NCCCO)nc21 | inactive |
| COc1ccc(NC(=O)CCC(=O)Nc2cc(OC)c(NC(=O)c3ccco3)cc2OC)c(OC)c1 | inactive |
| Cc1ccc(C(=O)Nc2ccc(NC(=O)c3cccs3)cc2)c(C)c1 | inactive |
| COc1ccc2[nH]c3ccc(OC)cc3c2c1 | inactive |
| Cc1ccccc1-c1nc2cc(NC(=O)c3cccc(OCCC(C)C)c3)ccc2o1 | 23.1 µM (active) |
| C/C(=N/NC(=O)C1COc2ccccc2O1)c1ccco1 (configuration not stated) | inactive |
| O=C(NCCS(=O)(=O)N1CCN(c2ccc(F)cc2)CC1)c1ccccc1Br | inactive |
| CCOc1cc(S(=O)(=O)NCc2ccc3c(c2)OCO3)ccc1F | inactive |
| C[C@@H](NC(=O)[C@@H]1Cc2ccccc2CN1)C(=O)NC1CCCC1 | inactive |
| CC(=O)NC(CC(=O)Nc1cccc(S(=O)(=O)N2CCCC2)c1)c1ccccc1 (configuration not stated) | inactive |
| O=[N+]([O-])c1ccccc1Nc1ccc(O)cc1 | inactive |
| Nc1nc(SCC(=O)NN(c2ccccc2)c2ccccc2)n[nH]1 | inactive |
| O=C(Nc1ccc(S(=O)(=O)NCC2CCCO2)cc1)c1ccc(F)cc1 (configuration not stated) | 14.6 µM (active) |
| O=Cc1cn(Cc2ccccc2)nc1-c1cccnc1 | inactive |
| COc1cccc(OC)c1C(=O)N1CCN(Cc2ccccc2F)CC1 | inactive |

| Compound | Potency |
| --- | --- |
| Clc1ccc2nc(-c3ccccc3)nc(C(Cl)Cl)c2c1 | 0.164 µM (active) |
| COC(=O)C1=C(C(=O)c2ccc(C)cc2)C(c2ccccc2)n2nnnc2N1 (configuration not stated) | inactive |
| CCOC(=O)N1CCC(NC(=O)c2cnn(-c3cccc(C)c3)c2C2CCN(C(=O)OC(C)(C)C)CC2)CC1 | 23.1 µM (active) |
| CC(C)(C)C(=O)NC(NC(=S)Nc1ccc(S(N)(=O)=O)cc1)C(Cl)(Cl)Cl (configuration not stated) | inactive |
| O=C(NCc1cccnc1)c1cccc(-c2cc3ccccc3oc2=O)c1 | inactive |
| CS/C(=C\[N+](=O)[O-])Nc1ccc(C)cc1 | inactive |
| CC(C)(C)c1ccc(NC(=O)COC(=O)CCc2nc3ccccc3c(=O)[nH]2)cc1 | inactive |
| Cc1ccccc1CCNC(=O)C1CCC(=O)N(Cc2ccc(Cl)cc2)C1 (configuration not stated) | inactive |
| CC(=O)Nc1cc(C(=O)O)ccc1S(=O)(=O)c1ccc(Cl)cc1 | inactive |
| CCOC(=O)c1nnn2c3ccccc3c(=O)n(C)c12 | inactive |
| Cc1occc(=O)c1OCc1ccc(F)cc1 | inactive |
| Cc1ccc(C(=O)NNC(=O)c2ccncc2)cc1S(=O)(=O)N1CCCCC1 | inactive |
| COc1ccc(/C=C(\C#N)C(=O)ONC2=NCCCCC2)cc1 | 16.4 µM (active) |
| CC(=O)Nc1ccc(NC(=O)COc2ccc(S(=O)(=O)NC(C)c3ccccc3)cc2)cc1 (configuration not stated) | inactive |
| CC(CCc1ccccc1)NCC(O)c1cccc([N+](=O)[O-])c1 (configuration not stated) | inactive |
| COc1ccc(CNC(=O)c2nnn(CC(=O)Nc3cc(C)cc(C)c3)c2N)cc1 | inactive |
| Cc1ccccc1C(=O)NCC(c1ccco1)N1CCc2ccccc21 (configuration not stated) | inactive |
| Cc1ccc(C)c(N2CCN(CCCNC(=O)Nc3ccc(Cl)cc3)CC2)c1 | 7.31 µM (active) |
| CN(c1ccc(C(=O)NCCC2=CCCCC2)cc1)S(C)(=O)=O | inactive |
| Cc1ccc(OCc2nc3ccccc3n2C)cc1 | inactive |
| CC(C)CN(C(=O)Cn1c(=O)cnc2ccccc21)C1CCS(=O)(=O)C1 (configuration not stated) | inactive |
| N#Cc1ccc(-c2nc3c(Cl)cc(C(F)(F)F)cn3c2Cc2ccccc2C(F)(F)F)cc1 | inactive |
| N#CC1=C(N)Oc2cc(N)ccc2C1c1ccccc1 (configuration not stated) | 23.1 µM (active) |
| COC(=O)Cc1ccc(Oc2ncc(C(F)(F)F)cc2Cl)cc1 | inactive |
